# Screen size: about 350,000 compounds; about 550 (0.16%) were called active. Rule as the data show it: active = activation mostly above about 9.7% (no sharp cut-off); inconclusive = no clear call, values can overlap the other calls; inactive = mostly below about 3.7%. The list comes from a sample in which actives are over-represented; it also holds similar structures and randomly drawn compounds.
# Assay: inducers of Vibrio cholerae quorum light production without autoinducers, primary screen, BH1578 luxS cqsA deficient, single point (AID 588436)
# Conditions: V. cholerae BH1578 lux reporter, luminescence, 6 h, at 18.7 µM; active compounds read high
row,SMILES,activation
1,Cc1ccnc(NC(=O)CCC(=O)N(CC(=O)NCc2ccccc2)Cc2ccco2)c1,-0.537% (inactive)
2,Cc1onc(-c2ccccc2)c1C(=O)N1CCN(S(=O)(=O)c2ccccc2C(F)(F)F)CC1,-0.206% (inactive)
3,CCCc1nc2ccccc2c(C(=O)OCc2nnc(-c3cc(OC)c(OC)c(OC)c3)o2)c1CC,-0.28% (inactive)
4,CC(NC(=O)COC(=O)C1CCN(S(=O)(=O)c2ccccc2C(F)(F)F)CC1)c1ccccc1 (stereo not given),-0.574% (inactive)
5,Cc1ccc(SCC(=O)Nc2nncs2)cc1,inactive
6,CCNC(=O)CCc1nc(-c2ccc(C(C)(C)C)cc2)no1,inactive
7,CCCCNC(=O)Cn1nc(C)c(S(=O)(=O)N2CCOCC2)c1C,inactive
8,CCCNC(=O)C1(C)CCCN(Cc2cccc(C(F)(F)F)c2)C1 (stereo not given),inactive
9,CNC(=O)N1c2ccccc2C=Cc2ccccc21,-0.261% (inactive)
10,CC(=O)OC(C)C[N+](C)(C)C (stereo not given),22.9% (active)
11,CC(CCc1ccccc1)NCC(O)c1cccc([N+](=O)[O-])c1 (stereo not given),-0.322% (inactive)
12,CC(NCc1cccs1)C(=O)Nc1cc(Cl)cc(Cl)c1 (stereo not given),-0.542% (inactive)
13,CC1(C)C=C2[C@H]3CC[C@@H]4[C@@]5(C)CCC(=O)C(C)(C)[C@@H]5CC[C@@]4(C)[C@]3(C)CC[C@@]2(C(=O)O)CC1,inactive
14,Cc1cccc(-c2oc3ccc(-c4ccc5c(c4)OCO5)cc3c2C#Cc2cncn2C)c1,-1.22% (inactive)
15,COc1ccc(C(C)C)cc1-c1ccc2nncn2c1,-1.12% (inactive)
16,Cc1ccc(Cl)cc1NC(=O)C1CCCN(c2cnccn2)C1 (stereo not given),-2.5% (inactive)
17,c1ccc(Cc2cc[n+](Cc3ccccc3)cc2)cc1,-0.465% (inactive)
18,COP1(=O)C[C@@H](O)[C@@H](O)[C@@H](COCc2ccccc2)O1 (stereo not given in full),inactive
19,COC(=O)C1=C(C)N(c2ccc(C)cc2)/C(=C/c2ccc(O)cc2)C1=O,-0.588% (inactive)
20,CC(=O)N1C(=O)C2(Nc3ccccc3N2)c2ccccc21,inactive
21,O=C(C1CC(=O)N(c2ccc(F)cc2)C1)N1CCN(c2ccccc2)CC1 (stereo not given),-0.28% (inactive)
22,CCOC(=O)c1nnn(-c2nonc2-n2cccc2)c1CN1CCC(C(=O)OCC)CC1,inactive
23,Cc1ccc(C(=O)Cc2nnc(C)s2)cc1,-0.621% (inactive)
24,O=C(Nc1ccc2oc(-c3ccc4ccccc4c3)nc2c1)c1cccs1,25% (active)
25,O=C(C1CCCN(S(=O)(=O)c2ccccc2)C1)N1CCN(c2ccc(F)cc2)CC1 (stereo not given),inactive

row,SMILES,activation
1,COc1ccc2[nH]c(=O)c(CNc3ccc(C)c(C)c3)cc2c1,16.7% (active)
2,CCN(C[C@H]1N[C@@](CC)(C(=O)OC)[C@H]2C(=O)N(Cc3ccccc3)C(=O)[C@@H]12)S(=O)(=O)c1ccc(C(F)(F)F)cc1,inactive
3,CCNC(=S)Nc1ccc(OC(F)(F)F)cc1,20.7% (active)
4,CC(C)CNC(=O)COC(=O)/C=C/c1ccccc1[N+](=O)[O-],13.6% (inactive)
5,CC(C)n1ncc2c(C(=O)N3CCN(Cc4cccs4)CC3)cc(C3CC3)nc21,-0.459% (inactive)
6,CN(CCc1ccccc1)c1ccc([N+](=O)[O-])cn1,inactive
7,OC[C@@H]1CN(Cc2cccs2)C[C@H](n2cnc3c(Nc4ccccc4)ncnc32)O1,-0.66% (inactive)
8,Cc1cccc(C)c1NC(=O)COC(=O)c1ccccc1O,-0.155% (inactive)
9,CCN(CC)S(=O)(=O)c1ccc2c3c(cccc13)C(=O)S2,inactive
10,CCCS(=O)(=O)N1CCCC(C(=O)N2CCN(c3ccccc3)CC2)C1 (stereo not given),33.3% (active)
11,Cn1ccc(=Nc2ccc(NC(=O)c3ccc(N=c4ccn(C)c5ccc([N+](=O)[O-])cc45)cc3)cc2)cc1,52.2% (active)
12,Cc1ccsc1-c1nc(CSCC(=O)NCCN2CCCC2)c(C)o1,-0.308% (inactive)
13,O=C(CN1CCCCC1)Nc1ccc(Br)cc1C(=O)c1ccccc1Cl,-0.319% (inactive)
14,Cc1nonc1C1CCCN1Cc1nc(-c2ccc(F)cc2F)oc1C (stereo not given),2.27% (inactive)
15,O=C(CN1CCCCCC1)Nc1ccc(Br)cc1[N+](=O)[O-],45.8% (active)
16,Cc1ccc(C(=O)N/N=C/c2sc(=O)n(Cc3cccc(C(=O)O)c3)c2Cl)cc1,0.645% (inactive)
17,COc1cc(C(=O)NCC(=O)NCCSc2ccc(Br)cc2)cc(OC)c1OC,inactive
18,CC(=O)c1ccc(Cc2ncc(C(F)(F)F)cc2Cl)s1,inactive
19,O=C(O)C1CCCN1c1nc(Cl)ccc1[N+](=O)[O-] (stereo not given),inactive
20,CN(C)c1ccc(CSc2ccccc2)cc1,inactive
21,COc1ccc(CC(=O)c2ccc(O)cc2O)cc1OC,1.54% (inactive)
22,CC(C)CC(N=C1NC(C)(C)Cc2ccccc21)C(=O)O (stereo not given),-0.478% (inactive)
23,CS(=O)(=O)N1CCCC(C(=O)Nc2ccccc2C(F)(F)F)C1 (stereo not given),-3.85% (inactive)
24,COCCNC(=O)c1ccc2c(c1)ncn2-c1ccc(C)c(Cl)c1,inactive
25,CCN1CN(Cc2ccccc2)CNC1=S,inactive

row,SMILES,activation
1,Cc1cc(C(=O)OCC(=O)Nc2ccccc2Cl)c(C)o1,11.9% (inactive)
2,CC(CN1CCCCC1)c1ccccc1 (stereo not given),inactive
3,O=C(O)c1cc(S(=O)(=O)Nc2ccc3cn[nH]c3c2)ccc1Br,-0.342% (inactive)
4,COc1ccc(Cl)cc1NC(=O)COc1ccc2c(c1)OCO2,-2.78% (inactive)
5,O=C(O)CCCCCCCCc1cn(CN2C(=O)c3ccccc3C2=O)nn1,-0.601% (inactive)
6,CN(C)c1ccc(CNC2C3CC4CC(C3)CC2C4)cc1 (stereo not given),-0.358% (inactive)
7,NC(=O)C1CC=CCC1C(=O)OCC(Cl)=C(Cl)Cl (stereo not given),-0.395% (inactive)
8,CC(=O)Cn1cnc2c(cnn2-c2ccccc2)c1=O,inactive
9,O=[N+]([O-])c1cnc2ccc3ccccc3c2c1,31.2% (active)
10,Cc1cc(C)c(C#N)c(SCC(=O)NN2CC(=O)N(c3ccccc3F)CC2=O)n1,2.85% (inactive)
11,CCn1nnc2cc(C(=O)Nc3ccc(C(=O)OC(C)C)cc3)ccc21,inactive
12,O=C(c1ccc(F)cc1)N1CCC(C(=O)N2CCN(S(=O)(=O)c3ccccc3Br)CC2)CC1,inactive
13,CC(C)Cc1ccc(S(=O)(=O)N2CCN(C(=O)c3ccco3)CC2)cc1,-6.25% (inactive)
14,COc1ccc(S(=O)(=O)N2CCSCC2)cc1,inactive
15,COc1cccc(NC(=O)COC(=O)/C=C/c2ccco2)c1,inactive
16,COc1ccccc1CN1CCN(C(=O)Cc2ccccc2)CC1,inactive
17,CCCCCCn1c(=O)n2n(c1=O)C[C@]1(OC(=O)NCc3ccc(OC)c(OC)c3)CN(S(=O)(=O)c3ccc(C)cc3)C[C@]1(O)C2,-2.08% (inactive)
18,N#Cc1c(C(F)(F)F)cc(-c2cccs2)nc1N1CCCCC1,-0.871% (inactive)
19,CCn1c2c(c3ccc(OC)cc31)CCCC2=O,inactive
20,Cc1nc(-c2ccc(Cl)cc2)sc1C(=O)CBr,-3.57% (inactive)
21,Cc1ccc(S(=O)(=O)NNC(=O)/C=C/c2cccc(F)c2)cc1,inactive
22,O=C(Nc1ccc2oc(-c3ccccc3F)nc2c1)c1ccco1,0.203% (inactive)
23,Cc1nn(C)c(C)c1S(=O)(=O)N1CCC(CO)(Cc2ccc(Cl)cc2)CC1,-0.416% (inactive)
24,COc1ccc2[nH]c(=O)c(CN(CC3CCCO3)C(=O)Nc3ccccc3)cc2c1 (stereo not given),-0.239% (inactive)
25,Cc1ccc(CNC(=O)C2CCCN2S(=O)(=O)c2ccc3c(c2)C(C)(C)C(=O)N3C)cc1 (stereo not given),-0.135% (inactive)

row,SMILES,activation
1,CC1CN(C(=O)CN2C(=O)NC(C)(c3ccccc3)C2=O)CC(C)O1 (stereo not given),inactive
2,Cc1cccc(-n2c(SCC(=O)Nc3cccc(S(=O)(=O)NC4=NCCCCC4)c3)nc3ccccc3c2=O)c1C,-0.796% (inactive)
3,COC(=O)c1ccc(CNC(=O)Cn2cc(C)c(=O)[nH]c2=O)cc1,-1.31% (inactive)
4,CC(C)c1ccc(NC(=O)CCN2C(=O)c3ccc([N+](=O)[O-])cc3C2=O)cc1,-0.342% (inactive)
5,Cc1cccc(C(=O)OCC(=O)NCC(C)C)c1O,302% (active)
6,O=C(COC(=O)CNC(=O)C1CCCCC1)NCc1ccccc1,inactive
7,CCOP(=O)(OCC)C(Nc1cccc(C)c1)c1ccc(F)cc1 (stereo not given),-0.244% (inactive)
8,CCOC(=O)C1(CCOc2ccccc2)CCN(Cc2cc(OC)cc(OC)c2)CC1,21.2% (active)
9,CCCCC(=O)Nc1ccccc1N1CCN(c2ccc(F)cc2)CC1,inactive
10,Cc1cc(NC(=O)CN2CCC(O)(c3cccc(F)c3)CC2)no1,-11.8% (inactive)
11,COc1ccc(OCc2cn3c(C)cc(C)nc3n2)cc1,126% (active)
12,CC1Cc2ccccc2N1S(=O)(=O)c1ccc(Cl)nc1 (stereo not given),inactive
13,CN(C)/C=C/c1c(C#N)c(=O)ncn1Cc1ccccc1,inactive
14,O=C(NCc1cccs1)c1ccc(CS(=O)Cc2ccccc2Cl)o1 (stereo not given),-3.95% (inactive)
15,COc1cccc(CN(C)C(=O)CC23CC4CC(CC(C4)C2)C3)c1OC,inactive
16,O=C(Cc1ccc([N+](=O)[O-])cc1)Nc1ccc(C(=O)N2CCOCC2)cc1,inactive
17,COc1ccc(C)cc1NC(=O)NCCCCc1ccccc1,inactive
18,COc1ccc2ccccc2c1CNc1nnnn1C,inactive
19,O=C(c1cccs1)n1nc(NCc2ccccc2)nc1NCc1ccccc1,-0.325% (inactive)
20,CCCc1ccc(C(=O)[C@@H]2[C@@H](C(C)=O)N3c4ccc(F)cc4C=C[C@@H]3[C@@]23C(=O)Nc2ccccc23)cc1,-0.383% (inactive)
21,Cc1noc(C)c1S(=O)(=O)N(C)Cc1ccccc1,inactive
22,Cc1nc(-c2ccccc2)cn2c1nc1ccccc12,inactive
23,Cc1ncoc1C(=O)NCCC(c1ccccc1)c1ccccc1,inactive
24,Cc1c(C#N)c2ncn(CC#N)c(=O)c2n1-c1ccccc1,25% (active)
25,CCCC(=O)Nc1ccc2c(c1)nc1n2CCSC1,-5% (inactive)
